PMC5540273 (PLoS ONE, 2017)

Legend:
Details in all cases: concentration: 1 μM, replicates: in singlicate; n = 1
PRKCI = test system: PRKCI
PRKCQ = test system: PRKCQ
PRKD1 = test system: PRKD1
PRKD2 = test system: PRKD2
PRKD3 = test system: PRKD3
PRKG1 = test system: PRKG1
PRKG2 = test system: PRKG2
PRKR = test system: T1, PRKR
T1 construct: gene EIF2AK2

PRKX = test system: PRKX
PRP4 = test system: PRP4
PYK2 = test system: T2, PYK2
T2 construct: gene PTK2B

QSK = test system: QSK
RAF1 = test system: RAF1
RET = test system: RET
RIOK1 = test system: RIOK1
RIOK2 = test system: RIOK2
RIOK3 = test system: RIOK3
RIPK1 = test system: RIPK1
RIPK2 = test system: RIPK2
RIPK4 = test system: RIPK4
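Further: KINOMEscan kinase panel screen.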

| Compound | %Inh (PRKCI) | %Inh (PRKCQ) | %Inh (PRKD1) | %Inh (PRKD2) | %Inh (PRKD3) | %Inh (PRKG1) | %Inh (PRKG2) | %Inh (PRKR) | %Inh (PRKX) | %Inh (PRP4) | %Inh (PYK2) | %Inh (QSK) | %Inh (RAF1) | %Inh (RET) | %Inh (RIOK1) | %Inh (RIOK2) | %Inh (RIOK3) | %Inh (RIPK1) | %Inh (RIPK2) | %Inh (RIPK4) |
| --- | --- | --- | --- | --- | --- | --- | --- | --- | --- | --- | --- | --- | --- | --- | --- | --- | --- | --- | --- | --- |
| O=C(NCCCN1CCOCC1)c1cccc(Nc2nccc(Nc3ccc(Oc4ccccc4)cc3)n2)c1 [GW663929] | 12% | 0% | 13% | 25% | 17% | 0% | 5% | 20% | 17% | 21% | 0% | 0% | 0% | 17% | 31% | 23% | 36% | 24% | 100% | 29% |
| O=C(NCCNc1ccnc(Nc2ccc(F)cc2)n1)Nc1ccccc1F [GSK1379880] | 25% | 0% | 0% | 0% | 0% | 0% | 0% | 0% | 9% | 21% | 16% | 0% | 22% | 5% | 17% | 5% | 0% | 0% | 1% | 11% |
| Nc1nccc(-c2c(-c3ccc(F)cc3)ncn2C2CCN(CC(F)(F)F)CC2)n1 [SB-236560] | 14% | 12% | 0% | 0% | 0% | 0% | 27% | 0% | 0% | 7% | 5% | 0% | 0% | 12% | 32% | 0% | 19% | 0% | 51% | 72% |
| COc1cc2ncn(-c3cc(OCc4sccc4Cl)c(C(N)=O)s3)c2cc1OC [GSK448459] | 10% | 0% | 0% | 0% | 0% | 14% | 13% | 0% | 0% | 26% | 0% | 7% | 12% | 26% | 91.8% | 13% | 61% | 0% | 3% | 15% |
| O=C(NCCNc1ccnc(Nc2ccc(F)cc2)n1)c1cc2ccccc2s1 [GSK1379874] | 0% | 0% | 5% | 0% | 0% | 0% | 0% | 0% | 4% | 49% | 29% | 0% | 10% | 0% | 23% | 0% | 24% | 0% | 0% | 18% |
| COC(=O)Nc1nc2cc(Oc3ccc(NC(=O)Nc4cc(F)ccc4F)cc3)ccc2[nH]1.Cl [GW701424] | 0% | 0% | 0% | 0% | 6% | 0% | 0% | 0% | 0% | 62% | 0% | 0% | 89% | 95.1% | 0% | 0% | 0% | 0% | 38% | 8% |
| NS(=O)(=O)c1cccc(-c2ccc3ncc(N4CCOCC4)nc3c2)c1 [GSK1535721] | 21% | 2% | 0% | 20% | 0% | 0% | 14% | 10% | 0% | 2% | 10% | 0% | 5% | 0% | 22% | 41% | 0% | 19% | 13% | 1% |
| Cc1cccc(-c2nc(Nc3ccc4ncsc4c3)c3ccccc3n2)n1 [GW867588] | 14% | 5% | 98.7% | 99.8% | 66% | 0% | 0% | 17% | 0% | 0% | 0% | 11% | 0% | 0% | 20% | 31% | 0% | 0% | 5% | 13% |
| COc1ccc(S(=O)(=O)NC2CCN(c3cc(C)nc(Nc4cccc(C#N)c4)n3)CC2)cc1.O=C(O)C(F)(F)F [GSK1653539] | 3% | 0% | 60% | 19% | 48% | 0% | 0% | 1% | 0% | 3% | 1% | 6% | 0% | 0% | 5% | 0% | 0% | 5% | 0% | 0% |
| COc1ccc(Nc2nccc(N3CCC(NC(=O)Nc4cc(C)ccc4C)C3)n2)cc1 (centres unmarked) [GSK1379741] | 7% | 22% | 0% | 0% | 4% | 0% | 0% | 0% | 6% | 22% | 7% | 1% | 13% | 52% | 25% | 0% | 0% | 0% | 14% | 8% |
